Experimental data published in PubChem BioAssay (NCI).
Compounds without any hit were thinned out: in the full panel of roughly 83,000, 20% have a hit.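 Single-dose data. Exposure time 48 hours. Values below 10 considered active.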 A number with no mark means an inactive call. Calls of active or inactive are those of the source.

Key:
Assay in all cases: NCI-60 one-dose screen, 48 h (100 = growth as untreated, 0 = no growth, -100 = all killed)
Details in all cases: 10 µM unless noted
DU-145 prostate = test system: DU-145 prostate
K-562 leukemia = test system: K-562 leukemia
MALME-3M melanoma = test system: MALME-3M melanoma
MDA-MB-231 breast = test system: MDA-MB-231 breast
RXF 393 renal = test system: RXF 393 renal
SF-268 CNS = test system: SF-268 CNS
SF-539 CNS = test system: SF-539 CNS
UACC-257 melanoma = test system: UACC-257 melanoma
M14 melanoma = test system: M14 melanoma
HCT-15 colon = test system: HCT-15 colon
HT29 colon = test system: HT29 colon
SNB-75 CNS = test system: SNB-75 CNS
U251 CNS = test system: U251 CNS
PC-3 prostate = test system: PC-3 prostate
SK-MEL-5 melanoma = test system: SK-MEL-5 melanoma
UACC-62 melanoma = test system: UACC-62 melanoma
LOX IMVI melanoma = test system: LOX IMVI melanoma
SK-MEL-28 melanoma = test system: SK-MEL-28 melanoma
SNB-19 CNS = test system: SNB-19 CNS

SMILES: OC(c1cc2cc(Cl)ccc2c2cc(C(F)(F)F)ccc12)C1CCCCN1 (stereo unspecified)
- growth (DU-145 prostate): -95.8% (active)
- growth (K-562 leukemia): -76.8% (active)
- growth (MALME-3M melanoma): -61.9% (active)
- growth (MDA-MB-231 breast): -68% (active)
- growth (RXF 393 renal): -95.4% (active)
- growth (SF-268 CNS): -90.1% (active)
- growth (SF-539 CNS): -80.5% (active)
- growth (UACC-257 melanoma): -84% (active)
- growth (M14 melanoma): -72% (active)
- growth (HCT-15 colon): -61.7% (active)
- growth (HT29 colon): -87.3% (active)
- growth (SNB-75 CNS): -90% (active)
- growth (U251 CNS): -93.4% (active)
- growth (PC-3 prostate): -83.1% (active)
- growth (SK-MEL-5 melanoma): -24.9% (active)
- growth (UACC-62 melanoma): -72.7% (active)
- growth (LOX IMVI melanoma): -39.8% (active)
- growth (SK-MEL-28 melanoma): -90.5% (active)

SMILES: Clc1ccc2c(c1)-c1ccccc1C1=NCCN12
- growth (DU-145 prostate): 30.8%
- growth (K-562 leukemia): 9.07% (active)
- growth (MALME-3M melanoma): 11.5%
- growth (MDA-MB-231 breast): 45.6%
- growth (RXF 393 renal): 2.19% (active)
- growth (SF-268 CNS): 41.1%
- growth (SF-539 CNS): 33.8%
- growth (UACC-257 melanoma): 14.2%
- growth (M14 melanoma): 37.8%
- growth (HCT-15 colon): 20%
- growth (HT29 colon): 4.08% (active)
- growth (SNB-75 CNS): 49.5%
- growth (SNB-19 CNS): 41.6%
- growth (U251 CNS): 25%
- growth (PC-3 prostate): 28.5%
- growth (SK-MEL-5 melanoma): 19.9%
- growth (UACC-62 melanoma): 30.3%
- growth (LOX IMVI melanoma): 11.7%
- growth (SK-MEL-28 melanoma): 43.2%

SMILES: Cc1ccc(N=CNN=C(N)N)cc1
- growth (DU-145 prostate): 113%
- growth (K-562 leukemia): 87.8%
- growth (MALME-3M melanoma): 114%
- growth (MDA-MB-231 breast): 118%
- growth (RXF 393 renal): 110%
- growth (SF-268 CNS): 105%
- growth (SF-539 CNS): 94.8%
- growth (UACC-257 melanoma): 97.4%
- growth (HCT-15 colon): 100%
- growth (HT29 colon): 105%
- growth (SNB-75 CNS): 96.8%
- growth (SNB-19 CNS): 105%
- growth (U251 CNS): 97.2%
- growth (PC-3 prostate): 107%
- growth (SK-MEL-5 melanoma): 105%
- growth (UACC-62 melanoma): 89.8%
- growth (LOX IMVI melanoma): 113%
- growth (SK-MEL-28 melanoma): 106%

SMILES: C#CC[C@@H]1C[C@]2(C)[C@H]3CC[C@@H]4[C@H]5C(C(=C)C)CC[C@]5(C(=O)NCCCCCCCCN)CC[C@@]4(C)[C@]3(C)CC[C@H]2C(C)(C)[C@H]1OC(C)=O (stereo partly specified)
- growth (DU-145 prostate): 75.3%
- growth (K-562 leukemia): -41.8% (active)
- growth (MALME-3M melanoma): 111%
- growth (MDA-MB-231 breast): 67.9%
- growth (RXF 393 renal): 71.5%
- growth (SF-268 CNS): 91.2%
- growth (SF-539 CNS): 88.3%
- growth (UACC-257 melanoma): 119%
- growth (HCT-15 colon): 67.5%
- growth (HT29 colon): 30.5%
- growth (SNB-75 CNS): 80.3%
- growth (SNB-19 CNS): 92.1%
- growth (U251 CNS): 71.1%
- growth (PC-3 prostate): 55.3%
- growth (SK-MEL-5 melanoma): 98%
- growth (UACC-62 melanoma): 108%
- growth (LOX IMVI melanoma): 55%
- growth (SK-MEL-28 melanoma): 113%

SMILES: CN1CCN(Cc2ccc(NC(=O)c3cncc(C#Cc4ncc5ccccn45)c3)cc2C(F)(F)F)CC1
- growth (DU-145 prostate): -4.29% (active)
- growth (K-562 leukemia): 3.35% (active)
- growth (MALME-3M melanoma): -21.4% (active)
- growth (MDA-MB-231 breast): 15.4%
- growth (RXF 393 renal): -10.1% (active)
- growth (SF-268 CNS): 15.4%
- growth (SF-539 CNS): -79.6% (active)
- growth (UACC-257 melanoma): 7.63% (active)
- growth (M14 melanoma): 5.5% (active)
- growth (HCT-15 colon): 19.2%
- growth (HT29 colon): 5.13% (active)
- growth (SNB-75 CNS): 34.3%
- growth (U251 CNS): -27.7% (active)
- growth (PC-3 prostate): 21.9%
- growth (SK-MEL-5 melanoma): 52.3%
- growth (UACC-62 melanoma): 51.7%
- growth (LOX IMVI melanoma): 25.7%

SMILES: O=S(=O)(NCC[C@@H]1C[C@H]1c1ccc2ccccc2c1)c1ccc(C(F)(F)F)cc1
- growth (DU-145 prostate): 96.6%
- growth (K-562 leukemia): 89.2%
- growth (MALME-3M melanoma): 88.5%
- growth (MDA-MB-231 breast): 94.6%
- growth (RXF 393 renal): 109%
- growth (SF-268 CNS): 89.3%
- growth (SF-539 CNS): 99.9%
- growth (UACC-257 melanoma): 100%
- growth (M14 melanoma): 96.2%
- growth (HCT-15 colon): 93.4%
- growth (HT29 colon): 92.7%
- growth (SNB-75 CNS): 73.6%
- growth (SNB-19 CNS): 97.3%
- growth (U251 CNS): 93.5%
- growth (PC-3 prostate): 81.7%
- growth (SK-MEL-5 melanoma): 94.5%
- growth (UACC-62 melanoma): 78.5%
- growth (LOX IMVI melanoma): 97.8%
- growth (SK-MEL-28 melanoma): 108%

SMILES: COc1ccc(-c2cnc3ccnn3c2-c2cc(OC)c(OC)c(OC)c2)cc1
- growth (DU-145 prostate): 20%
- growth (K-562 leukemia): 5.43% (active)
- growth (MALME-3M melanoma): 67.5%
- growth (MDA-MB-231 breast): 50.3%
- growth (RXF 393 renal): 1.8% (active)
- growth (SF-268 CNS): 53.3%
- growth (SF-539 CNS): -13.4% (active)
- growth (UACC-257 melanoma): 58.4%
- growth (M14 melanoma): 21.5%
- growth (HCT-15 colon): 27.8%
- growth (HT29 colon): 8.99% (active)
- growth (SNB-75 CNS): 5.62% (active)
- growth (SNB-19 CNS): 56.4%
- growth (U251 CNS): 37.7%
- growth (PC-3 prostate): 29.9%
- growth (SK-MEL-5 melanoma): 13.6%
- growth (UACC-62 melanoma): 42.3%
- growth (LOX IMVI melanoma): 42.5%
- growth (SK-MEL-28 melanoma): 71.1%

SMILES: Nc1c(C(=O)Nc2cccc(Cl)c2)sc2ncc(Br)cc12
- growth (DU-145 prostate): 59.6%
- growth (K-562 leukemia): 82.9%
- growth (MALME-3M melanoma): 66.9%
- growth (MDA-MB-231 breast): 73.5%
- growth (RXF 393 renal): 86.4%
- growth (SF-268 CNS): 64.1%
- growth (SF-539 CNS): 61.5%
- growth (UACC-257 melanoma): 96%
- growth (M14 melanoma): 79.9%
- growth (HCT-15 colon): 82.5%
- growth (HT29 colon): 66.4%
- growth (SNB-75 CNS): 56%
- growth (U251 CNS): 10.8%
- growth (PC-3 prostate): 80.1%
- growth (SK-MEL-5 melanoma): 95.6%
- growth (UACC-62 melanoma): 99.5%
- growth (LOX IMVI melanoma): 39.9%
- growth (SK-MEL-28 melanoma): 89.2%
